Laboratory results taken from the supplement of paper PMC12636033.
± gives the standard deviation of the averaged measurements. In all, about 33,000 sequences were measured (“E-score (rank enrichment, -0.5 to 0.5)”: median about -0.0043, highest 2% from about 0.24 on). The sample as a whole holds a higher share of the highest values than the screen did.

Tested on: 2Sp-muMax20 (muMax20 with two 2,6-bis(methyl)pyridine Cys staples)
Assay: PBM 8-mer E-score (E-score (rank enrichment, -0.5 to 0.5)); higher = stronger preferential binding
Description: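 Protein binding microarray (universal PBM chip covering all 10-mers in fixed probe flanks) with chemically synthesized human Max(13-93) bHLH-LZ analogs (not full-length Max) bearing noncanonical residues (hArg, Tha, Aib, Nle at 65) and aromatic Cys staples. Read-out per 8-mer (and its reverse complement): E-score (rank-based enrichment, -0.5 to 0.5) and Z-score of median probe intensity.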

Sequence	PBM 8-mer E-score
ATATATAC	0.252 ± 0.015
AACACGTC	0.0953 ± 0.04
GCACATGA	0.151 ± 0.036
CACGCTCG	0.245 ± 0.0082
TAAATAGA	0.000425 ± 0.01
GCATAATA	0.2429 ± 0.0015
GTCCATCA	-0.0683 ± 0.092
TCGTACAA	0.1 ± 0.042
CTATTTTA	0.224 ± 0.026
AACTATTC	-0.0563 ± 0.067
GACTAGTA	0.223 ± 0.033
CTGCGTTA	-0.0622 ± 0.026
CGATCCTC	-0.0245 ± 0.032
AGATGCCG	-0.118 ± 0.13
ACATATGG	0.0892 ± 0.04
AAAACATA	0.0989 ± 0.11
CCCTTCAC	0.0356 ± 0.018
AAAAGGCC	0.3 ± 0.0042
AGAGATCC	-0.0549 ± 0.05
ACTCCCCC	-0.187 ± 0.021
GTGTTAAC	-0.0129 ± 0.032
GCGCACTA	0.0235 ± 0.033

Sequence	PBM 8-mer E-score
ACGTTACT	0.097 ± 0.078
AGACTTAG	-0.023 ± 0.017
CGCCCATA	0.0508 ± 0.075
CCGGCAGG	-0.199 ± 0.041
ATACTTTG	0.185 ± 0.015
ATTATAGA	0.0771 ± 0.056
AAGTCAAA	0.0188 ± 0.0089
GTGATGTA	0.268 ± 0.018
CCCCAGGG	-0.293 ± 0.032
AAGGCCTA	0.00342 ± 0.048
AGTATCTA	0.3 ± 0.034
ACGTGGCA	0.217 ± 0.094
ATTAATAA	0.224 ± 0.12
GATAATTA	0.196 ± 0.061
ACATGGGA	0.162 ± 0.035
CGCCTTCA	-0.00719 ± 0.17
GTGTGGAA	0.118 ± 0.01
AATGTGAA	0.154 ± 0.12
GCCAGGGC	-0.343 ± 0.022
ATAAAAAT	0.16 ± 0.044
ACATATAG	0.174 ± 0.031
ATACTAGA	0.26 ± 0.055

Sequence	PBM 8-mer E-score
ACCGCGTA	-0.0143 ± 0.044
CGGGTCAC	-0.118 ± 0.034
AGAAGTGC	-0.15 ± 0.01
AGGGCGAG	0.00325 ± 0.014
AAATAGAC	0.257 ± 0.0069
ACATGTCG	0.164 ± 0.071
AATTGGGT	0.2483 ± 0.0021
CCCGTCCA	-0.241 ± 0.017
GGTTCTAA	-0.026 ± 0.026
CGCTCCCC	-0.1001 ± 0.00055
CTCACGCA	0.12 ± 0.049
ATGATGTC	0.14 ± 0.091
ATATCCCC	0.28 ± 0.028
CTTCGGAA	-0.0272 ± 0.017
GGGGGGGA	-0.1747 ± 0.00091
AATGCATA	0.16 ± 0.074
ATTGTCTA	0.269 ± 0.012
GAGTAAGC	-0.0367 ± 0.065
ACATTTTA	0.232 ± 0.019
AAGTGGGG	0.1713 ± 0.001
CGAATGCA	0.32 ± 0.04
ATTTTGTG	0.0633 ± 0.081

Sequence	PBM 8-mer E-score
CTAAGGTC	-0.029 ± 0.12
ATATGTGA	0.311 ± 0.022
ACCCCACG	0.0387 ± 0.033
ATAACATC	0.236 ± 0.034
GTTACCGA	-0.284 ± 0.013
TTGCGCAA	0.344 ± 0.0038
GCTGAGAC	-0.0936 ± 0.027
CTGATGTA	-0.072 ± 0.074
AACACGTG	0.4615 ± 0.0029
ACCATTCT	0.0547 ± 0.046
CGAAACGA	-0.0544 ± 0.031
AGGTATCG	-0.0734 ± 0.073
AATATTAG	0.243 ± 0.026
ACAGACGG	-0.07 ± 0.089
AAACGCGT	-0.0801 ± 0.023
GCACATCC	0.0732 ± 0.072
ATTTGGCA	-0.0164 ± 0.011
AGTCACGA	-0.0662 ± 0.009
CACGACGG	0.0169 ± 0.013
TCACACAA	0.238 ± 0.017
GCCCACCC	0.417 ± 0.02
